Data from PubChem BioAssay (Tox21).
Inconclusive results are not listed. A call without a number means that no potency is given here. Where a structure was tested more than once in an assay, its records may differ in their call. Calls of active or inactive are those of the source. The call rests on the fitted dose curve. Non-standard residues stand in square brackets, D forms with d. Residues, ends and D or L forms follow the SMILES beside them. *: point of attachment. Sta = CC(C)C[C@H](N)[C@@H](O)CC(=O)O; Isovaleryl = CC(C)CC(=O)*

The compounds below were run against Acetylcholinesterase (Homo sapiens) (UniProt P22303) (assay: Acetylcholinesterase (AChE) small molecule antagonists: fluorescence cell-based qHTS assay (AID 1347398; further: nearly all actives have a fitted effect of over 50% in size)). Details: SH-SY5Y cells; Potency: AChE activity; outcome: AChE activity; series mostly up to 115 µM.
Sequence of Acetylcholinesterase (Homo sapiens) (P22303 whole entry, looked up): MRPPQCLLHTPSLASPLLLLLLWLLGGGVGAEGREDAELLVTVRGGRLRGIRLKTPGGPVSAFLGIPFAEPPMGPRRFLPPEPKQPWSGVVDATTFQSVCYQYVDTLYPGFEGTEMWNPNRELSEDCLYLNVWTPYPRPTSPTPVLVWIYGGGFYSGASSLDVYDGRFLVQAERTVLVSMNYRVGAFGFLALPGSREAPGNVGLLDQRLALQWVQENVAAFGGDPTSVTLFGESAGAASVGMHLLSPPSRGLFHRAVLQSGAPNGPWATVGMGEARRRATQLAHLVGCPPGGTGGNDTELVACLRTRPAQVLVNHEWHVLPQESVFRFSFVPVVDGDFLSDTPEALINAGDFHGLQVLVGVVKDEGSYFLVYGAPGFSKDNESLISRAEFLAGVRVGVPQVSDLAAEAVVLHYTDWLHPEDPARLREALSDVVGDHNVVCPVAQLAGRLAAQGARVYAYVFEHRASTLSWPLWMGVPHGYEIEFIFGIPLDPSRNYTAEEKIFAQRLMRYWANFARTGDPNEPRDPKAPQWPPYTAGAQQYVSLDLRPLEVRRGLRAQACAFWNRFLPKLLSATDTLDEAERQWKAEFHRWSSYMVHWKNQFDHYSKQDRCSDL
In short: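 Cellular AChE activity read as thiocholine from acetylthiocholine hydrolysis, detected by Thiolite Green fluorescence at 490/520 nm after 40 min at room temperature. Compounds were pre-incubated 30 min at 37 C on adherent SH-SY5Y cells.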
Potency means the concentration at half of the fitted maximal effect.

Compound	activity change, negative = inhibition	Potency
C=C/C=C/C=C/CCCCC	-10.6% [at 23.8 µM] (inactive)	–
CC1(C)[C@@H]2CC[C@@]1(C)[C@H](O)C2	–	inactive
CC(=O)N(CC(O)CN(C(C)=O)c1c(I)c(C(=O)NCC(O)CO)c(I)c(C(=O)NCC(O)CO)c1I)c1c(I)c(C(=O)NCC(O)CO)c(I)c(C(=O)NCC(O)CO)c1I (centres undefined)	–	inactive
CC1=CC(C)C(C=O)CC1 (centres undefined)	–	inactive
CC(C)=CCl	–	22.7 µM (active) and inactive
O=C1Nc2ccccc2C1(c1ccc(O)cc1)c1ccc(O)cc1	–	inactive
CC(C)CC(=O)N[C@H](C(=O)N[C@H](C(=O)N[C@@H](CC(C)C)[C@@H](O)CC(=O)N[C@@H](C)C(=O)N[C@@H](CC(C)C)[C@@H](O)CC(=O)O)C(C)C)C(C)C (Isovaleryl-VV[Sta]A[Sta]-OH)	–	inactive
O=C(O)c1ccc2c(c1)C(=O)OC2=O	–	inactive
Nc1ccn([C@@H]2O[C@H](CO)[C@@H](O)[C@@H]2O)c(=O)n1	–	inactive
CCCCC(CC)CO (centres undefined)	–	inactive
Cc1ccc2nc(-c3ccc(N)cc3)sc2c1S(=O)(=O)O	–	inactive
CC(C)(c1cc(Br)c(OCC(Br)CBr)c(Br)c1)c1cc(Br)c(OCC(Br)CBr)c(Br)c1 (centres undefined)	–	inactive
COc1ccc(C(=O)CC(=O)c2ccc(C(C)(C)C)cc2)cc1	–	inactive
CN1N=C(C(N)=O)CCC1=O	–	inactive
